The list is not random: actives were taken first. Their share in the collection is about 18%.
TDP1 cell CPT: DT40-hTDP1 cell growth loss with CPT; chicken DT40 Tdp1-/-;hTDP1 cells + 20 nM CPT, ATP luminescence, 48 h; Potency, µM (highest dose often 46.2 µM), for inactives: top-dose activity change, negative = growth inhibition, hits mostly inhibitors; 420,000 compounds, 12% hits; AID 686979; also: nearly all actives have a fitted effect of over 55% in size
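Cell growth measured by CellTiter-Glo luminescence after a minimum 48 h, 37 C compound exposure with 20 nM CPT in Tdp1-knockout DT40 cells stably expressing hTDP1, seeded 400/well; qHTS titration format.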
GCN5L2 inh: blocks human GCN5L2 histone acetyltransferase; 390,000 compounds, 0.21% hits; Potency, µM (top dose mostly 58.9 µM), inactives show top-dose activity change, negative = inhibition, most hits filed as inhibitors; GCN5L2 HAT assay, ThioGlo1 CoA-SH fluorescence; Q92830
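Fluorescence readout, Ex340nm/Em540nm: ThioGlo1 (50uM final) reacts with free CoA thiol released as 20nM GCN5L2 acetylates H3(1-25) peptide (75uM) using acetyl-CoA (70uM). Compound and enzyme sat 15 min beforehand; 20 min room-temperature reaction.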
TDP1 cell noCPT: qHTS for Inhibitors of human tyrosyl-DNA phosphodiesterase 1 (TDP1): qHTS in cells in absence of CPT. DT40 Tdp1-/- hTDP1 cells, no CPT, ATP luminescence, 48 h. Potency, µM (highest dose often 46.2 µM), without a hit: at the highest dose activity change, negative = growth inhibition, most hits filed as inhibitors. 420,000 compounds, 15% hits. AID 686978, 2013; also: nearly all actives have a fitted effect of over 55% in size
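Stably hTDP1-transfected Tdp1-null chicken DT40 cells were treated with library compounds minus camptothecin and grown for at least 48 hr at 37 °C, after which cellular ATP was quantified by luminescence.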
PLK1 PBD block: blocks phosphopeptide binding to human PLK1 polo-box domain | P53350 | Plk1 PBD binding of FITC phosphopeptide, fluorescence polarization | Potency, µM, for inactives: max response, negative = inhibition, usual class: inhibitors | 360,000 compounds, 2.8% hits; also: series mostly up to about 57 µM; nearly all actives have a fitted effect of over 65% in size
Target sequence (P53350 whole entry, looked up, the tested form may be a part): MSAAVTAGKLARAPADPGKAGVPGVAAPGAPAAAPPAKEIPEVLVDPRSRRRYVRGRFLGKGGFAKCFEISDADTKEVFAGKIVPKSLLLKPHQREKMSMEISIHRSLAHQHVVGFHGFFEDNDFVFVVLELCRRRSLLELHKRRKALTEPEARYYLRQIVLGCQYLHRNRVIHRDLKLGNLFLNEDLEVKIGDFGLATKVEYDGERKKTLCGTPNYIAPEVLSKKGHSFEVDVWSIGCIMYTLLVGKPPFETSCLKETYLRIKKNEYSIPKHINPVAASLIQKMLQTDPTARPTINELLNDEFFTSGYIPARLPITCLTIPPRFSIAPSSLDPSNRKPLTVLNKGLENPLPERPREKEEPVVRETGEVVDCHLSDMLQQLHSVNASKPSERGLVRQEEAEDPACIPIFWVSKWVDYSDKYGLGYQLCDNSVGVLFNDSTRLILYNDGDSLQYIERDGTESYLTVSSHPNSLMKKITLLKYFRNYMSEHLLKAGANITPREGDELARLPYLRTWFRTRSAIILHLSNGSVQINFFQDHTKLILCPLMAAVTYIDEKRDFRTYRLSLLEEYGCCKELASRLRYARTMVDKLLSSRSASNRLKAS
VDR inhibitor: vitamin D3 receptor (human) inhibition. VDR-SRC2-3 peptide fluorescence polarization, 2 h. Potency, µM, inactives show max response, negative = inhibition, most hits filed as inhibitors. P11473. 400,000 compounds, 0.93% hits. AID 504847
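Measured by FP: displacement of SRC2-3 coactivator peptide from VDR by library compounds, following a two-hour ambient incubation.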
TDP1 block: blocks human tyrosyl-DNA phosphodiesterase 1; Q9NUW8; recombinant TDP1, AlphaScreen DNA substrate cleavage; Potency, µM (series often up to 130 µM), for inactives: top-dose activity change, negative = inhibition, hits mostly inhibitors; 350,000 compounds, 0.28% hits; AID 485290; also: nearly all actives have a fitted effect of over 40% in size
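Tdp1 1 nM final; 15 min RT w/ cpd; substrate 15 nM, 5 min; beads 10 ug/ml, 10 min; AlphaScreen read. Neg ctrl: no enzyme.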
* marks the source's active call; other numbers are inactive results; ? = inconclusive; . = not tested or not shown; [ ] = dose if it differs, or a comment. Calls follow the shape of the dose curve; as a rule, active = well fitted curve in the direction sought with a large enough effect; inconclusive = small, poorly fitted or top-dose-only effect, or another doubt; inactive = no such curve, though single readings can be large; an effect the other way counts as inactive or inconclusive. % is scaled to controls: 0 for no effect and ±100 for the full control effect; potency is read from the fitted curve at half-maximal effect.

SMILES | TDP1 cell CPT | GCN5L2 inh | TDP1 cell noCPT | PLK1 PBD block | VDR inhibitor | TDP1 block
O=C1C(Cc2ccccc2)Nc2ncnc(N3CCCCC3)c2N1Cc1ccc(Cl)cc1 (stereo not given) | ? | -8% | 16µM* | 1% | -10% | .
c1ccc(-n2cnc3cc(NCc4cccs4)ccc32)cc1 | -20% | 22% | ? | -4% | 3% | 10%
O=C(c1nc[nH]c1C(=O)N1CCN(c2ccccc2)CC1)N1CCN(c2ccccc2)CC1 | 13µM* | -4% | -8% | -12% | 2% | 2%
COc1ccc(CC(=O)NNC(=S)Nc2ccc(Br)cc2)cc1 | -13% | -3%[0.501 µM] | 14% | 1% | 9% | 7%
CCOC(=O)c1cccc(NC(=O)CCc2c(C)nn(-c3ccc(N4CCCC4)nn3)c2C)c1 | ? | 0% | 21µM* | . | 3% | 5%
COc1ccc(Br)cc1/C=N/NC(=O)CNC(=O)/C=C/c1ccccc1 | 16µM* | -5% | 13µM* | -7% | 5% | 7%
CCCCC(=O)NC1(C(F)(F)F)C(=O)Nc2c1c(=O)[nH]c(=O)n2-c1ccc(C)c(C)c1 (stereo not given) | -14% | -3% | -6% | . | 3% | 4%
O=C(Cc1ccccc1)Nc1sc2c(c1C(=O)Nc1ccc(Br)cc1)CCCC2 | 12µM* | -13% | 21µM* | . | -27% | 5%[12.3 µM]
Cc1cccc(N2CCN(C(=S)c3ccc4c(c3)OCO4)CC2)c1 | 6.5µM* | . | 5.8µM* | 11µM* | 79µM* | .
Cc1cc(Nc2nnnn2-c2ccccc2)n(-c2ccccc2)n1 | ? | 2% | -16% | -3% | -10% | 4%
N#Cc1ccccc1Sc1ccccc1C(=O)OCc1nnc(-c2ccccc2)o1 | ? | -5% | ? | 4% | 13% | 2%
Cc1nc2nc(SCC(=O)NC(C)c3ccccc3)nn2c(C)c1Cc1c(F)cccc1Cl (stereo not given) | 23µM* | -6% | 16µM* | . | 6% | 3%
O=C(O)CC1S/C(=N/N=C/c2ccc([N+](=O)[O-])cc2)N(c2ccc(O)cc2)C1=O (stereo not given) | 8% | -5% | -15% | ? | 6% | 0%
COc1ccc2[nH]cc(CCNc3cc(-c4c(C)noc4C)ncn3)c2c1 | ? | -10% | ? | . | ? | .
O=c1c(-c2cccc(F)c2)nc2cncnc2n1-c1ccccc1 | 1% | -11% | 0% | . | -1% | .
Cc1sc2nc(SCC(=O)OC(C)C)n(C)c(=O)c2c1C | -27% | 2% | 23µM* | -1% | 1% | 6%
Cc1cc(/C=C(\C#N)C(=O)OCC(=O)N(C)c2c(N)n(Cc3ccccc3)c(=O)[nH]c2=O)c(C)n1CC(C)C | -15% | . | ? | -1% | . | .
CC(NC(=O)C1CC1)C(c1cccs1)N1CCN(c2ccccc2)CC1 (stereo not given) | ? | 1% | ? | -3% | -3% | 5%
CC(C)(C)CC(=O)NCC(c1ccc2c(c1)OCO2)N1CCOCC1 (stereo not given) | 3% | 11% | -4% | . | 4% | 5%
COc1ccc(N2C(=O)CC(NCc3cccs3)C2=O)cc1 (stereo not given) | -2% | -6% | 10% | -1% | -7% | -6%
COc1ccc(CCNC(=O)c2ccc(-c3ccc([N+](=O)[O-])cc3Cl)o2)cc1OC | 7.3µM* | -13% | 8.2µM* | -10% | -17% | 8%
COc1cccc(C2(C)NC(=O)N(CC(=O)Nc3ccc(N4CCOCC4)cc3)C2=O)c1 (stereo not given) | -25% | 2% | -5% | 5% | 9% | 1%
COc1cc(CN(C(=O)COc2ccccc2Cl)c2ccccn2)cc(OC)c1OC | ? | -5% | 18µM* | . | 0% | -5%
FC(F)(F)c1ccccc1Cc1c(-c2ccco2)nc2ccc(Br)cn12 | ? | . | ? | 27µM* | . | .
O=C(C1CCCN(S(=O)(=O)c2ccc(Br)cc2)C1)N1CCN(Cc2ccccc2)CC1 (stereo not given) | 16µM* | -6% | ? | -5% | -6% | 2%
SMILES | TDP1 cell CPT | GCN5L2 inh | TDP1 cell noCPT | PLK1 PBD block | VDR inhibitor | TDP1 block
COc1ccc(S(=O)(=O)Nc2ccc(Nc3ccccc3)cc2)cc1 | 21µM* | . | ? | 1% | 9% | .
O=C(NCC1CCCCC1)c1cc2ccccc2cc1O | 21µM* | -6% | ? | -14% | -4% | -4%
CCN1C(=O)c2ccccc2S(=O)c2ccc(C(=O)N3CCN(c4ccccc4)CC3)cc21 (stereo not given) | ? | -1% | 18µM* | . | -18% | 1%
CCNc1ncc2nc(-c3cn(C)c4ccccc34)c(=O)n(Cc3ccc(F)cc3)c2n1 | -9% | -5% | -12% | . | 0% | .
CCN1CCCC1CNC(=O)c1cnn(-c2nccc(-c3ccc(C)o3)n2)c1C1CC1 (stereo not given) | 1% | . | -4% | . | . | .
Cn1c(=O)c2c(SC3CCCC3)nc(C3CC3)nc2n(C)c1=O | ? | -3% | 21µM* | -12% | -11% | 4%
CC1(C)Cc2c(cnn2-c2ccc(F)cc2)C(NC(=O)c2ccc(=O)oc2)C1 (stereo not given) | ? | ? | ? | -8% | -17% | 5%
COc1ccc(F)cc1C1=CC(=O)C[C@H](c2ccc3c(c2)OCO3)C1 | 9.2µM* | 4% | 13µM* | 7% | -12% | 1%
CC1Nc2ncnc(N3CCc4ccccc4C3)c2N(Cc2ccc(Cl)cc2)C1=O (stereo not given) | ? | -11% | ? | -6% | ? | 1%
CN(C)CCn1c2ccccc2c2nc3ccc([N+](=O)[O-])cc3cc21 | 2.1µM* | 0% | 2.9µM* | -11% | -10% | .
CCC(=O)N(c1nnc(SCC(=O)NN2C(=O)NC3(CCCCC3)C2=O)s1)C1CC1 | 9% | 1% | 9% | -9% | 8% | 2%
CC(C)CCN1CCN(Cc2ccoc2)CC1CCO (stereo not given) | 7% | 3% | 6% | -13% | -7% | .
CC(C(=O)N1c2ccccc2CCc2ccccc21)n1nnc(-c2ccc(N(C)C)cc2)n1 (stereo not given) | ? | -9% | 16µM* | -4% | -4% | 4%
CC(C)C[C@H](NC(=O)c1nc[nH]c1C(=O)NCCNC(=O)OC(C)(C)C)C(=O)CNCCNC(=O)c1[nH]cnc1C(=O)N[C@@H](C)C(=O)OC(C)(C)C | 23µM* | -8% | ? | -1% | -8% | 0%
COc1cccc(-c2cc(C(=O)O)[nH]n2)c1 | 9% | -8% | -4% | -3% | 3% | 0%
O=C(C=C(C(=O)c1ccccc1)c1ccccc1)c1ccccc1 | 23µM* | . | 21µM* | -11% | -5% | .
O=C(O)CNS(=O)(=O)c1ccc(C2CCCCC2)cc1 | 0% | 1% | -9% | 5% | 4% | -3%
Cc1cccc(N2CCN(C(=S)Nc3ccc4nc5n(c(=O)c4c3)CCCCC5)CC2)c1C | ? | 1% | 21µM* | -19% | -9% | 2%
